Test results reported in the supplement of paper PMC10849652.
Of roughly 7,900 targets only a part is listed; those with a hit were picked by preference. About 0.6% of all pairs of compound and target were hits. A number with no mark means an inactive call.

Experiments:
Assay in all cases: log2 fold change, soluble protein after heating vs DMSO (PISA); higher = thermal stabilisation; K562 cells, 10 uM, 30 min; active = over 0.2 and 3.5 SD of the protein, either way, in both replicates (recomputed)
[1] = compound: CC[C@@H]1C(=O)N(C)c2cnc(Nc3ccc(C(=O)NC4CCN(C)CC4)cc3OC)nc2N1C1CCCC1
Summary of the method: (§1)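 K562 cells (2×10^6 cells/mL) were treated with 10 μM compound for 30 min, and aliquots were heated for 3 min over 48°C-58°C. Pooled aliquots were extracted in PBS with 0.5% NP-40 at 4°C, and the supernatant after 21,000xg for 90 min was measured by TMTpro 16plex LC-MS/MS with channel sums equalised. Reported thermal stability, relative to control samples and from duplicates, is a log2 fold change.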

volasertib = compound: CC[C@@H]1C(=O)N(C)c2cnc(Nc3ccc(C(=O)N[C@H]4CC[C@H](N5CCN(CC6CC6)CC5)CC4)cc3OC)nc2N1C(C)C [volasertib]
Summary of the method: as §1

[2] = compound: CC[C@H](C)N1C=C(C2=C(C=C(C=C21)C3=CN=C(C=C3)N4CCNCC4)C(=O)NCC5=C(C=C(NC5=O)C)C)C
Summary of the method: as §1

epoxomicin = compound: CC[C@H](C)[C@@H](C(=O)N[C@@H]([C@@H](C)O)C(=O)N[C@@H](CC(C)C)C(=O)[C@]1(CO1)C)NC(=O)[C@H]([C@@H](C)CC)N(C)C(=O)C [epoxomicin]
Summary of the method: as §1

[3] = compound: CCn1c(C(=O)N(C2CC2)C2CC2)cc2c3c(ncn3C)c(Nc3cc(C)n(C)n3)nc21
Summary of the method: as §1

[4] = compound: CCn1cc(-c2ccnc3[nH]c(-c4cccc(CN(C)C)c4)cc23)c(-c2ccc(NC(=O)N(C)C)cc2)n1
Summary of the method: as §1

[5] = compound: CN(C)CC(=O)Nc1ccc2[nH]c(=O)c3ccccc3c2c1
Summary of the method: as §1

rosiglitazone = compound: CN(CCOC1=CC=C(C=C1)C[C@H]2C(=O)NC(=O)S2)C3=CC=CC=N3 (racemic) [rosiglitazone]
Summary of the method: as §1

[6] = compound: CN1C2=C(C3=C1C(=O)N(N=C3)CC4=CC(=CC=C4)N)SC(=C2)S(=O)C
Summary of the method: as §1

[7] = compound: CN1CCC(CNc2ccc3ncc(-c4cccc(OC(F)(F)F)c4)n3n2)CC1
Summary of the method: as §1

saracatinib = compound: CN1CCN(CCOc2cc(OC3CCOCC3)c3c(Nc4c(Cl)ccc5c4OCO5)ncnc3c2)CC1 [saracatinib]
Summary of the method: as §1

sotrastaurin = compound: CN1CCN(c2nc(C3=C(c4c[nH]c5ccccc45)C(=O)NC3=O)c3ccccc3n2)CC1 [sotrastaurin]
Summary of the method: as §1

alvocidib = compound: CN1CC[C@H](c2c(O)cc(O)c3c(=O)cc(-c4ccccc4Cl)oc23)[C@H](O)C1 [alvocidib]
Summary of the method: as §1

Tubastatin A = compound: CN1CCc2c(c3ccccc3n2Cc2ccc(C(=O)NO)cc2)C1 [Tubastatin A]
Summary of the method: as §1

[8] = compound: CNC(=O)C1=CC=CC=C1NC2=NC(=NC=C2Cl)NC3=C(C=C(C=C3)N4CCOCC4)OC
Summary of the method: as §1

defactinib = compound: CNC(=O)c1ccc(Nc2ncc(C(F)(F)F)c(NCc3nccnc3N(C)S(C)(=O)=O)n2)cc1 [defactinib]
Summary of the method: as §1

rucaparib = compound: CNCc1ccc(-c2[nH]c3cc(F)cc4c3c2CCNC4=O)cc1 [rucaparib]
Summary of the method: as §1

[9] = compound: CNc1nc(-c2ccc3c(N)n[nH]c3c2)cc(N2C[C@@H](C(=O)NC3CCCCC3)CC[C@H]2C)n1
Summary of the method: as §1

encorafenib = compound: COC(=O)N[C@@H](C)CNc1nccc(-c2cn(C(C)C)nc2-c2cc(Cl)cc(NS(C)(=O)=O)c2F)n1 [encorafenib]
Summary of the method: as §1

[10] = compound: COC(=O)[C@H](CCSC)NC(=O)C1=C(C=C(C=C1)NC[C@H](CS)N)C2=CC=CC=C2
Summary of the method: as §1

Sequence of UniProt Q15059 (Q15059 whole entry, looked up): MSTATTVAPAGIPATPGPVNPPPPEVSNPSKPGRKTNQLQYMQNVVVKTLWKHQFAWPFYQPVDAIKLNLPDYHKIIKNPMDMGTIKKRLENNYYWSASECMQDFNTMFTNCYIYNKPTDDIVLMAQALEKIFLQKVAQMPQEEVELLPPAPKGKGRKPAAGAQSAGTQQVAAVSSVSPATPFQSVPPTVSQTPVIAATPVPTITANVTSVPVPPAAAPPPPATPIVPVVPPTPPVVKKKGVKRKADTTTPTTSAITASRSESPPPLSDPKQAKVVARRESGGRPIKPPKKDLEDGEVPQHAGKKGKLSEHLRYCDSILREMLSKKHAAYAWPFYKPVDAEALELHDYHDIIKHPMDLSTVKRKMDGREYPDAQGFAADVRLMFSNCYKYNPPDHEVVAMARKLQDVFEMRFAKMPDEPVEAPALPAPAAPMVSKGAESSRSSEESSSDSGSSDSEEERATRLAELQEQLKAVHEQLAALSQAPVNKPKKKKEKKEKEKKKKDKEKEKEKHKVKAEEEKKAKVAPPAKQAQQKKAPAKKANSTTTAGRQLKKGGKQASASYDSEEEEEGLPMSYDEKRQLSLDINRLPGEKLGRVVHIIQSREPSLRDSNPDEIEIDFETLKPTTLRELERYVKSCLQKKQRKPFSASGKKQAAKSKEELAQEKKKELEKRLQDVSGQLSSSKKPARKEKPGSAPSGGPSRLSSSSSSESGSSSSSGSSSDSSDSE
Sequence of UniProt P55263 (P55263 whole entry, looked up): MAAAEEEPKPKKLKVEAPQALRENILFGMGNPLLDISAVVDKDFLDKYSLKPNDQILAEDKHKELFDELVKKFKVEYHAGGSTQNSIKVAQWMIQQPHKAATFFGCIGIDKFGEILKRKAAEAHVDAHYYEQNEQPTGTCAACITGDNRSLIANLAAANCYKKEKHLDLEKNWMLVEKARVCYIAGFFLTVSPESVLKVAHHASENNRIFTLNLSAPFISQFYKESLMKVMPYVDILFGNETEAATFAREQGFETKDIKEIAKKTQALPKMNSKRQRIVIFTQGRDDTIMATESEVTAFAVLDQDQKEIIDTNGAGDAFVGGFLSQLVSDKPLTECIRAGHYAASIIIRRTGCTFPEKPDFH
Sequence of UniProt Q5JTZ9 (Q5JTZ9 whole entry, looked up): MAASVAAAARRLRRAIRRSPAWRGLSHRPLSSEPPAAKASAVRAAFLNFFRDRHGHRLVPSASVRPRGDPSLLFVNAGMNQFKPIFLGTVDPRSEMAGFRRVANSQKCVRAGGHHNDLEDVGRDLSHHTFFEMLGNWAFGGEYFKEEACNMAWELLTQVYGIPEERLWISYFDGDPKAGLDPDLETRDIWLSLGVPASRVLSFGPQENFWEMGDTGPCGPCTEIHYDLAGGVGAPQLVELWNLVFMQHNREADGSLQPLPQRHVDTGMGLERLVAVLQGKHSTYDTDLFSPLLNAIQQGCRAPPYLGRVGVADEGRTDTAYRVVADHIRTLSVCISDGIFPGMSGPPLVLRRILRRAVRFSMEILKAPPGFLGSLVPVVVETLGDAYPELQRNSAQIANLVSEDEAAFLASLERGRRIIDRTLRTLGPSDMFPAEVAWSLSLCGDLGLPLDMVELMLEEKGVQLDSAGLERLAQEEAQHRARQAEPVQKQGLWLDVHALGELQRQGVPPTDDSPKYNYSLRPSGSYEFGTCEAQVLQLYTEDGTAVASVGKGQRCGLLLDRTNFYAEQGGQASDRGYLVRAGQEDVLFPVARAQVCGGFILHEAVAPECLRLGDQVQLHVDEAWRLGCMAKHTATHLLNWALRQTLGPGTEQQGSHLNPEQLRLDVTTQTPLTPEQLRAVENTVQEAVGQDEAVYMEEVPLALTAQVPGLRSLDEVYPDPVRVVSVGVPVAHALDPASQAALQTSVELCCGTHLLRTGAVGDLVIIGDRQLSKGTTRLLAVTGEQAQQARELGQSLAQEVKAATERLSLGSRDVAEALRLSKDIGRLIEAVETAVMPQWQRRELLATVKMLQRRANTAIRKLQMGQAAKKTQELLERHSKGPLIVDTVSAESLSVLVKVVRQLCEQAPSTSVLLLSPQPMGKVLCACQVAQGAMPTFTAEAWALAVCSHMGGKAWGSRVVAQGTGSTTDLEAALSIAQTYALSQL
Sequence of UniProt O60566 (O60566 whole entry, looked up): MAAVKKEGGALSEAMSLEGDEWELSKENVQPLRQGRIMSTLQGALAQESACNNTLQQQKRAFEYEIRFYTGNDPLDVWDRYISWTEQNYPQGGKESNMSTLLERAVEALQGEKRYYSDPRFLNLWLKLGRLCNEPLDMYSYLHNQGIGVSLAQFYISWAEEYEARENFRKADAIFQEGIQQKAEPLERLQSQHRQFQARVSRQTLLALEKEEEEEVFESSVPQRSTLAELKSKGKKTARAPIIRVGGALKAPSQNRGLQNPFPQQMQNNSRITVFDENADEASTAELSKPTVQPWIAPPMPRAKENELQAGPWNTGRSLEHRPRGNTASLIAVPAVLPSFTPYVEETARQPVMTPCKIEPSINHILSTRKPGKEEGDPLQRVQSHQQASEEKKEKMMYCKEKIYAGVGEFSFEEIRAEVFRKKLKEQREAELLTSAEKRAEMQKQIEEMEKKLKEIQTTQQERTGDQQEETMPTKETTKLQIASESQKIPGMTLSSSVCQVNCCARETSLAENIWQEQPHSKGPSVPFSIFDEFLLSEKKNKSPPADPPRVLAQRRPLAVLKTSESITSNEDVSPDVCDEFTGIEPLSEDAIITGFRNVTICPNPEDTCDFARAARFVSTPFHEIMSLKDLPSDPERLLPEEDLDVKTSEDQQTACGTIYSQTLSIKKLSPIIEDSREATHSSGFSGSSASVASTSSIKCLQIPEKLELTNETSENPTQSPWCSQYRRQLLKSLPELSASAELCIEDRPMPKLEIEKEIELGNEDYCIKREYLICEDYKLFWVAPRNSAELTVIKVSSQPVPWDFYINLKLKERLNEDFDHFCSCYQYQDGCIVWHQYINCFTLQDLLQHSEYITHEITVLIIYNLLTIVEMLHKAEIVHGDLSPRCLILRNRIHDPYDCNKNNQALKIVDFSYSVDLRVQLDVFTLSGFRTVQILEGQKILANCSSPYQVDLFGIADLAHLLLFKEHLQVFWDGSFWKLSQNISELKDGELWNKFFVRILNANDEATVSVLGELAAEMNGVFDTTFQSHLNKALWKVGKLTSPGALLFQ
Sequence of UniProt Q9P287 (Q9P287 whole entry, looked up): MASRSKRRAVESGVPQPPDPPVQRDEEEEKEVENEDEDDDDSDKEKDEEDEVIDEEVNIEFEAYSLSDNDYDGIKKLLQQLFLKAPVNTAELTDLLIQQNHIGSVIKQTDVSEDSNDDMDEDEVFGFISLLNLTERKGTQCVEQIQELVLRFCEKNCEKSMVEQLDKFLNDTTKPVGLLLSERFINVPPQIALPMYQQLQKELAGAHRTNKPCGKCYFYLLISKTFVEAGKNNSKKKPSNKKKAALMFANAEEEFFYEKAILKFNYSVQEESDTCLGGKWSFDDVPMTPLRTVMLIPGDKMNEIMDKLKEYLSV
Sequence of UniProt Q8WV93 (Q8WV93 whole entry, looked up): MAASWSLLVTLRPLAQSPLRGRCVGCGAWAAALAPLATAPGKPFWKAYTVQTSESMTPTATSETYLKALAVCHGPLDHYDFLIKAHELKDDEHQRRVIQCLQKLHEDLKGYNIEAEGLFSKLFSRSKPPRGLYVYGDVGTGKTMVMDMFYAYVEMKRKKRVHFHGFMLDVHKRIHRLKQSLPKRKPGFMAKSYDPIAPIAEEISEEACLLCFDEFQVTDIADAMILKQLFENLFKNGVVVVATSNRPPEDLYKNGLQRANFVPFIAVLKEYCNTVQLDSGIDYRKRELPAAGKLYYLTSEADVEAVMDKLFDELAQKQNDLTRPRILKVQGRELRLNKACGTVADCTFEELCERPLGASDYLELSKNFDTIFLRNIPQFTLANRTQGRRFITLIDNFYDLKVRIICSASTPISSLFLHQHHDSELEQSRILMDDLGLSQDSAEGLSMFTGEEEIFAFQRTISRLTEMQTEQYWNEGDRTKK
Sequence of UniProt P17707 (P17707 whole entry, looked up): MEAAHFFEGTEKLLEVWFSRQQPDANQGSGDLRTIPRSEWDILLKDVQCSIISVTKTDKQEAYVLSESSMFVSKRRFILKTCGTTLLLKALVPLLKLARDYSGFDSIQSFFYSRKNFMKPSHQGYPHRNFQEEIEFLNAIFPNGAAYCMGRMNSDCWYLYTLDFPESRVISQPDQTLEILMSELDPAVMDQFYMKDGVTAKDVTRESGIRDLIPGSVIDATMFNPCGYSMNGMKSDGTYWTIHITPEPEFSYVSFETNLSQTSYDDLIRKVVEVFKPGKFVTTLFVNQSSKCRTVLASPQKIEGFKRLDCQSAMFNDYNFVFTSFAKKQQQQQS
Sequence of UniProt Q15904 (Q15904 whole entry, looked up): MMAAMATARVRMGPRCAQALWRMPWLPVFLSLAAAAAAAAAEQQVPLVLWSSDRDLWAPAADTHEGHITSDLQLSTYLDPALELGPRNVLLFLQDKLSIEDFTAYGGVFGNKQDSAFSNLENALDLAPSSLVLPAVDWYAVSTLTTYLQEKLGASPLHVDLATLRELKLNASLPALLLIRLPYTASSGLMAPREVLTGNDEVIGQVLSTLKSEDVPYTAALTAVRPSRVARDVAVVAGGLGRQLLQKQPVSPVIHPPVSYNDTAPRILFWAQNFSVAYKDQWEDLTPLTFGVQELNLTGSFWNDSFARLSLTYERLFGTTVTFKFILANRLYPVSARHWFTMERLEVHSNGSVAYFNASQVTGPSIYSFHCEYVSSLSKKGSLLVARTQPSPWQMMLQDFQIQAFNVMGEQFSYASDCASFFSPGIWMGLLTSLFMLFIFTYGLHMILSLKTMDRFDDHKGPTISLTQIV
Sequence of UniProt Q13795 (Q13795 whole entry, looked up): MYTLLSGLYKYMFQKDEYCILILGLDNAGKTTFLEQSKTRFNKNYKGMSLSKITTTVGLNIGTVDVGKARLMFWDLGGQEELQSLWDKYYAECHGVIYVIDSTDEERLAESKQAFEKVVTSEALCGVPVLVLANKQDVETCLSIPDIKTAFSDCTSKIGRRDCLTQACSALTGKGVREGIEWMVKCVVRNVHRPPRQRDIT

Row | Target | log2 fold change [1] | log2 fold change (volasertib) | log2 fold change [2] | log2 fold change (epoxomicin) | log2 fold change [3] | log2 fold change [4] | log2 fold change [5] | log2 fold change (rosiglitazone) | log2 fold change [6] | log2 fold change [7] | log2 fold change (saracatinib) | log2 fold change (sotrastaurin) | log2 fold change (alvocidib) | log2 fold change (Tubastatin A) | log2 fold change [8] | log2 fold change (defactinib) | log2 fold change (rucaparib) | log2 fold change [9] | log2 fold change (encorafenib) | log2 fold change [10]
1 | BUB1B isoform 3 (UniProt O60566) | -0.127 | -0.66 (active) | 0.056 | 0.02 | -0.055 | 0.043 | 0.065 | 0.089 | 0.013 | -0.078 | -0.071 | -0.113 | -0.074 | 0.031 | 0.042 | -0.076 | 0.006 | -0.031 | 0.097 | -0.029
2 | ATRN (UniProt O75882) | 0.029 | -0.094 | -0.019 | 0.063 | -0.1 | 0.004 | -0.01 | -0.096 | 0.095 | 0.121 | 0.05 | -0.047 | -0.024 | 0.012 | -0.017 | -0.065 | 0.022 | 0.12 | -0.05 | 0.045
3 | ATP6AP1 (UniProt Q15904) | -0.05 | -0.02 | 0.033 | 0.09 | 0.011 | 0.037 | -0.074 | 0 | 0.098 | 0.016 | -0.021 | -0.097 | 0.055 | 0.043 | -0.011 | 0.066 | -0.057 | -0.006 | 0.053 | -0.031
4 | ASNS (UniProt P08243) | -0.01 | 0.015 | 0.008 | 0.021 | 0.008 | -0.051 | -0.008 | 0.003 | -0.064 | -0.037 | 0.041 | 0.016 | -0.013 | -0.002 | -0.036 | -0.018 | -0.017 | -0.015 | -0.009 | -0.001
5 | AFDN isoform 5 (UniProt P55196) | -0.072 | -0.254 (active) | 0.05 | 0.047 | -0.047 | -0.099 | 0.008 | 0.044 | -0.003 | -0.353 (active) | -0.034 | -0.032 | -0.095 | 0.025 | -0.043 | -0.115 | 0.023 | 0.035 | 0.077 | -0.033
6 | AARS2 (UniProt Q5JTZ9) | 0.001 | -0.199 | 0.023 | 0.023 | -0.015 | -0.05 | 0.031 | 0.054 | -0.062 | -0.312 (active) | 0 | -0.05 | -0.1 | -0.096 | -0.019 | -0.027 | 0.008 | 0.004 | 0 | -0.017
7 | ADK (UniProt P55263) | 0.338 | 0.359 | -0.095 | -0.011 | 0.097 | -0.026 | -0.018 | -0.017 | -0.085 | 0.184 | 0.158 | 0.26 | 0.305 | -0.007 | 0.119 | 0.055 | -0.021 | -0.017 | -0.044 | 0.002
8 | ARFRP1 (UniProt Q13795) | -0.038 | -0.05 | 0.048 | 0.037 | 0.026 | -0.23 | 0.012 | -0.021 | -0.021 | 0.071 | 0.108 | -0.035 | -0.008 | -0.059 | 0.037 | 0.01 | 0.033 | 0.031 | -0.027 | -0.137
9 | BCCIP (UniProt Q9P287) | -0.009 | -0.047 | -0.005 | 0.092 | -0.04 | 0.033 | 0.019 | 0.042 | 0.047 | -0.043 | -0.132 | 0 | 0.065 | -0.045 | -0.013 | 0.072 | 0.165 | 0.02 | 0.076 | -0.049
10 | AFG1L (UniProt Q8WV93) | 0.047 | -0.223 | 0.207 | 0.035 | 0.017 |  | 0.063 | 0.021 | -0.122 |  | -0.038 | -0.075 | -0.195 | -0.204 | -0.011 | -0.131 | -0.057 | 0.002 | 0.025 | 0.088
11 | ARF4 (UniProt P18085) | 0.064 | 0.094 | 0.009 | 0.112 | -0.008 | 0.014 | 0.041 | -0.033 | -0.076 | 0.097 | 0.052 | 0.028 | -0.005 | 0.011 | 0.028 | -0.005 | -0.051 | -0.004 | 0 | -0.032
12 | ACTBL2 (UniProt Q562R1) | -0.121 | 0.153 | -0.133 | -0.1 | 0.05 | 0.162 | -0.3 | 0.07 | 0.011 | 0.065 | -0.054 | 0.179 |  |  | 0.158 | 0.432 | -0.711 | 0.035 | 0.239 | 0.15
13 | AAR2 (UniProt Q9Y312) | -0.032 | -0.016 | -0.03 | 0.037 | -0.038 | 0.106 | -0.001 | 0 | -0.087 | -0.096 | 0.06 | -0.017 | -0.026 | -0.027 | -0.049 | 0.063 | 0.17 | -0.069 | -0.029 | -0.015
14 | AMD1 (UniProt P17707) | 0.061 | -0.098 | 0.099 | 0.057 | -0.073 | -0.033 | -0.101 | 0.089 |  | -0.091 |  | -0.017 |  | 0.014 | 0.02 | 0.082 | -0.08 |  | 0.023 | 0.042
15 | BRD3 (UniProt Q15059) | 1.63 (active) | 1.46 (active) | -0.088 |  | -0.065 | 0.681 (active) | 0.073 | 0.019 | -0.143 | 0.106 | 0.093 | -0.116 | -0.076 | -0.571 (active) | 0.011 | -0.319 | -0.083 | 0.325 | 0.086 | -0.128
16 | BRAP (UniProt Q7Z569) | -0.092 | -0.23 | 0.033 | -0.093 | -0.02 | 0.086 | 0.02 | 0.02 | 0.06 | -0.158 | -0.04 | -0.198 | -0.042 | 0.046 | 0.057 | -0.087 | 0.076 | -0.024 | 0.042 | -0.064
